# Assay results from PubChem BioAssay AID588742 (Southern Research Specialized Biocontainment Screening …, 2011).
# Among all 1,800 compounds or so, about 410 (23%) were called active. No rule for the calls is given here. Only a sample is shown. Results with a measured potency or affinity are listed apart.
# Assay: Vero cell cytotoxicity, cytotoxicity control for flavivirus capping enzyme inhibitors (AID 588742)
# Settings: Vero cells viability, cytotoxicity counter-screen; series mostly up to 40 µM
row,SMILES,outcome
1,CCc1ccc(N(C(=O)c2csnn2)C(C(=O)NC(C)(C)CC)c2cccnc2)cc1 (configuration not stated),inactive
2,O=C1OC(c2ccccc2)/C(=C(/O)c2ccc(Cl)cc2)C1=O (configuration not stated),inactive
3,CC(C)c1noc2ncc(C(=O)c3cc(Cl)cc(Cl)c3O)cc12,inactive
4,CCCCn1c(=O)nc2n(-c3ccccc3)c3ccccc3cc-2c1=O,inactive
5,O=C1c2ccccc2C(=O)c2c(/C=C/N3CCCCC3)ccnc21,inactive
6,O=S(=O)(Nc1c(O)ccc2ccccc12)c1ccccc1,inactive
7,O=c1ccc2c(-c3ccccc3S(=O)(=O)O)c3ccc(O)c(O)c3oc-2c1O,inactive
8,Cc1ccc(S(=O)(=O)NN2C(=O)/C(=C/c3ccc(C(=O)O)cc3)SC2=S)cc1,inactive
9,N#CC1=C(N)N(c2ccccc2)C2=C(C(=O)CCC2)C1c1ccsc1 (configuration not stated),inactive
10,C=CCn1c(SCC(=O)c2ccccc2)nnc1-c1ccc2c(c1)OCO2,inactive
11,N#C/C(=C\c1cccs1)C(=O)c1ccccc1,inactive
12,CC(=O)OCC1=C(C(=O)O)N2C(=O)C(NC(=O)CCn3nc(C(F)(F)F)c(Br)c3C3CC3)C2SC1 (configuration not stated),inactive
13,COc1ccc(N2CCN(C(=O)CCC(=O)N3Cc4ccccc4Oc4ncccc43)CC2)cc1,inactive
14,CN1C(C(=O)NCc2cccs2)=CC(c2ccc(F)cc2)=NS1(=O)=O,inactive
15,O=C(O)C(c1ccccc1)N1C(=O)/C(=C/c2cccs2)SC1=S (configuration not stated),inactive
16,Nc1ccc(S(=O)(=O)Nc2nccs2)cc1N=Nc1ccccc1[N+](=O)[O-],inactive
17,CCOC(=O)c1cc(-c2ccco2)nc2c1c(C)nn2CCC#N,inactive
18,COc1cc(C(C2C(=O)CC(C)(C)CC2=O)C2C(=O)CC(C)(C)CC2=O)ccc1O,inactive
19,COc1cccc(/C=C2\SC(=S)N(NS(=O)(=O)c3ccccc3)C2=O)c1OC,inactive
20,CN(C)c1ccc(C=Nc2ccc(N(C)C)cc2)cc1,inactive
21,O=C1NC(=S)N/C1=C/C=C/c1ccccc1,inactive

row,SMILES,outcome
1,CCCC(C(=O)O)N1C(=O)/C(=C2\C(=O)N(C)c3ccccc32)SC1=S (configuration not stated),inactive
2,CCN1/C(=C2\C(=O)N(C)C(=S)N2C)C=Cc2cc(OC)ccc21,inactive
3,O=C(O)CN1C(=O)/C(=C\c2cccc(OCc3ccc(Cl)cc3Cl)c2)SC1=S,inactive
4,O=C(CNC(=O)N1CC(=O)Nc2ccccc21)Nc1cccc(F)c1,inactive
5,O=C(O)c1[nH]c2ccccc2c1C(c1ccccc1)c1c(C(=O)O)[nH]c2ccccc12,inactive
6,O=C(O)c1ccc(Nc2nc3ccccc3nc2NS(=O)(=O)c2ccc(F)cc2)cc1,inactive
7,O=C(O)c1ccc(NC2=C/C(=N/S(=O)(=O)c3cccs3)c3ccccc3C2=O)cc1,inactive
8,CC(C)(C)c1ccc(S(=O)(=O)/N=C2\C=C(NS(=O)(=O)c3ccccc3)C(=O)c3ccccc32)cc1,inactive
9,Cc1ccc(/C=C2\S/C(=N/S(=O)(=O)c3cccs3)NC2=O)cc1,inactive
10,Cc1ccc(S(=O)(=O)/N=C2\C=C(NS(=O)(=O)c3ccc(C)cc3)C(=O)c3ccccc32)cc1,inactive
11,O=C(O)c1ccc(NS(=O)(=O)c2ccc3c(c2)C(=O)c2cc(S(=O)(=O)Nc4ccc(C(=O)O)cc4)ccc2-3)cc1,inactive
12,Cc1ccc(N2C(N)=C(C#N)C(c3cccnc3)C3=C2CCCC3=O)cc1 (configuration not stated),inactive
13,C=CCOc1cccc(C2C(C(=O)c3cc4ccccc4o3)=C(O)C(=O)N2c2cc(C)on2)c1 (configuration not stated),inactive
14,CCOc1ccc(NS(=O)(=O)c2ccc(Cl)c(N=Nc3c(O)[nH]c(=S)[nH]c3=O)c2)cc1Br,inactive
15,C/C(=N\Nc1cccc(C(=O)O)c1)c1ccc2c(c1)Nc1ccccc1S2,inactive
16,CC(N=Cc1cccc(O)c1O)c1ccccc1 (configuration not stated),inactive
17,CSc1ccc(C(c2c(C(=O)O)[nH]c3ccccc23)c2c(C(=O)O)[nH]c3ccccc23)cc1,inactive
18,CN(C(=S)Nc1ccc(SC(F)F)cc1)c1ccc(O)cc1,inactive
19,CC(C)c1nc(SCC(=O)N2CCCC2)c2ccccc2n1,inactive
20,CC(=O)OCC1=C(C(=O)O)N2C(=O)C(NC(=O)c3ccc(COc4c(C)cccc4Cl)o3)C2SC1 (configuration not stated),inactive
21,Cc1ccc([C@@H]2CC=C(C(=O)O)[C@H](c3ccc(Br)cc3)N2S(=O)(=O)c2ccc(C)cc2)cc1,inactive

row,SMILES,outcome
1,CC1=C/C(=C(/c2cc(C)c(O)c(Br)c2)c2ccccc2S(=O)(=O)O)C=C(Br)C1=O,inactive
2,COc1cc(/C=C2\SC(=S)N(C(C(=O)O)c3ccccc3)C2=O)cc(OC)c1OC (configuration not stated),inactive
3,C[N+](C)(CCOc1ccccc1)Cc1ccccc1 (tested in a mixture with another compound),inactive
4,O=C(CSc1nc2scc(-c3ccco3)c2c(=O)n1-c1ccccc1)NCC1CCCO1 (configuration not stated),inactive
5,CC(C)(C)C1CCc2c(sc(NC(=O)C3CC=CCC3C(=O)O)c2C#N)C1 (configuration not stated),inactive
6,O=C(NC(NC(=S)Nc1ccccc1C(=O)O)C(Cl)(Cl)Cl)c1ccccc1 (configuration not stated),inactive
7,C=CCOc1ccc(C(c2c(C(=O)O)[nH]c3ccccc23)c2c(C(=O)O)[nH]c3ccccc23)cc1,inactive
8,COc1cccc(C=Nc2cc(C(C)C)c(O)cc2C)c1O,inactive
9,O=C(O)COc1ccccc1/C=N/NC(=O)c1cc(-c2ccc(Cl)cc2)nc2ccccc12,inactive
10,Cc1c(Cl)cccc1NS(=O)(=O)c1ccc2c(c1)C1C=CCC1C(c1ccc(C(=O)O)cc1)N2 (configuration not stated),inactive
11,CCOc1ccc(N(C)C(=O)CCc2nnc3ccc(N4CCCC4)nn23)cc1,inactive
12,Cn1c(SCC(=O)N2CCCCC2)nc2cccnc21,inactive
13,O=C1NC2=C(C(=O)CCC2)C(c2ccccc2[N+](=O)[O-])N1 (configuration not stated),inactive
14,Nc1sc2c(c1C(=O)NC1CC1)CCCC2,inactive
15,O=C(CCCN1C(=O)/C(=C/c2ccco2)SC1=S)Nc1cccc(C(=O)O)c1,inactive
16,COc1ccc(N2CCC(CNC(=S)Nc3c(C)cccc3C)C2)cc1 (configuration not stated),inactive
17,CC(Cc1cccc(C(F)(F)F)c1)NCCOC(=O)c1ccccc1 (configuration not stated),inactive
18,O=C(Cc1cnn(-c2ccccc2)c1)c1ccc(O)c(O)c1O,inactive
19,Cc1ccc(S(=O)(=O)ON2C(=O)c3ccccc3C2=O)c(C)c1,inactive
20,O=c1c(C(c2ccc(O)cc2)c2c(O)nc3n(c2=O)CCCS3)c(O)nc2n1CCCS2,inactive
